The values below come from PubChem BioAssay (NCI).

The structures appear in SMILES notation. Compounds without any hit were thinned out: in the full panel of roughly 79,000, 15% have a hit. A number with no mark means an inactive call. Active and inactive are the calls of the source. No stated cut-off is given here; in the data, active means growth inhibition above about 70%; inactive means the rest.

The nature of assay [1]: NCI Yeast Anticancer Drug Screen. Data for the rad50 strain (AID 155).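 Further: 0% = growth of vehicle-only cultures of the same strain.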 The following applies: S. cerevisiae rad50 strain growth inhibition; at 50.0 µM; active compounds read high. In outline:
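Growth of the mutant yeast was measured after compound exposure and referenced to vehicle-treated cultures.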

A short description of assay [2]: NCI Yeast Anticancer Drug Screen. Data for the mec2-1 strain (AID 157). The following applies: S. cerevisiae mec2-1 strain, at 50.0 µM, active compounds read high. Put shortly:
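Cells of the genetically defined mec2-1 yeast strain are incubated with test compound. Inhibition of growth is calculated against vehicle-treated controls.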

Assay [3] can be described thus: NCI Yeast Anticancer Drug Screen. Data for the sgs1 mgt1 strain (AID 161).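 Further: 0% = growth of cultures given vehicle only.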 The following applies: S. cerevisiae sgs1 mgt1 strain, at 50.0 µM, active compounds read high. In outline: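 Read-out: growth inhibition vs vehicle controls. Cells: mutant yeast strain deficient in DNA damage repair.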
The nature of assay [4]: NCI Yeast Anticancer Drug Screen. Data for the cln2 rad14 strain (AID 165).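 Further: 0% = growth equal to vehicle treated cultures.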 The following applies: S. cerevisiae cln2 rad14 strain, at 50.0 µM, active compounds read high. In outline: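 The screen exposed genetically defined yeast (cln2 rad14) to test compounds and scored growth inhibition relative to vehicle-treated controls.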
Assay [5] can be described thus: NCI Yeast Anticancer Drug Screen. Data for the bub3 strain (AID 167). The following applies: S. cerevisiae bub3 mutant strain, at 50.0 µM, active compounds read high. In outline:
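Whole-cell yeast assay. The mutant strain was incubated with compounds, and growth inhibition was determined by comparison with vehicle-treated cells.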

Assay [6] is described as follows: NCI Yeast Anticancer Drug Screen. Data for the mlh1 rad18 strain (AID 175). The following applies: S. cerevisiae mlh1 rad18 strain growth inhibition; at 50.0 µM; active compounds read high. In outline: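 Compound-treated yeast growth, normalised to vehicle controls. Strain bears defined DNA repair mutations.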

Consider `Cc1cc(C)cc(O)c1`, for which the growth inhibition in assay [1] was -9.4%; in assay [2], -12.8%; in assay [3], -42%; in assay [4] it was -13.2%; in assay [5], -14.8%; in assay [6], -1.7%.

As to `CCCCCC#CC(=O)OCC`, the growth inhibition in assay [1] is 0.6%; in assay [2] it was -0.9%; in assay [3] it was -6.25%; in assay [4] it was 10.1%; in assay [5], -11.9%; in assay [6], 15.8%.

`CCOP(=O)(OCC)C1OCC(O)C(C2OC(P(=O)(OCC)OCC)OCC2O)O1` (stereo unspecified): the growth inhibition is 7.95% in assay [1]; 4.4% in assay [2]; 2.45% in assay [3]; 0.85% in assay [4]; -1.55% in assay [5]; 7.25% in assay [6].

For `CCCCN(CCOc1ccnc(=O)[nH]1)CC(C)C`, the growth inhibition in assay [1] is 6%; in assay [2], 13.2%; in assay [3] it was -3.2%; in assay [4] it was -35.5%; in assay [5], 11.3%; in assay [6], -7.7%.

On to `COC1=C(OC)C(=O)C(C(=O)CCCCC(=O)O)=C(C)C1=O`, for which the growth inhibition in assay [1] is 4.8%; in assay [2], 0.5%; in assay [3], 8.5%; in assay [4], -35.4%; in assay [5], 2.9%; in assay [6], 13.9%.

Turning to `CCCCCN(CCCCC)C(=S)[S-].CCCCCN(CCCCC)C(=S)[S-].[Zn]`, the growth inhibition in assay [1] is 72.7% (active); in assay [2], 53.6%; in assay [3], 72.1% (active); in assay [4], 46.4%; in assay [5] it was 42.1%; in assay [6], 60.8%.

Consider `ClC/C=C/COC1CCCCO1` (stereo unspecified), for which the growth inhibition in assay [1] was 6.8%; in assay [2], -8.55%; in assay [3], -8.5%; in assay [4], -13.8%; in assay [5] it was -7.6%; in assay [6], -8.9%.

Regarding `CCC(C)(C)C1CCCCC1OC(C)=O` (stereo unspecified), the growth inhibition was 7.95% in assay [1]; -2.6% in assay [2]; 2.55% in assay [3]; 7.95% in assay [4]; 2.9% in assay [5]; 1.25% in assay [6].

Take `NC(=NCC(O)c1ccccc1)Nc1ccccc1` (stereo unspecified): the growth inhibition in assay [1] is 0.75%; in assay [2], -8.6%; in assay [3], 15.1%; in assay [4] it was 6.1%; in assay [5], 18.1%; in assay [6], 10.6%.

Take `CCCCC1C(=O)N=C2C=CC=CN2C1=O` (stereo unspecified): the growth inhibition is -2.15% in assay [1]; -16.9% in assay [2]; -5.75% in assay [3]; 3.5% in assay [4]; -24.2% in assay [5]; -7.4% in assay [6].

As to `O=C(O)C(CCc1ccccn1)c1ccccc1` (stereo unspecified), the growth inhibition in assay [1] was -4.2%; in assay [2], -26.2%; in assay [3], -26.2%; in assay [4], -17.6%; in assay [5], -44.4%; in assay [6], -0.55%.

For `O=[N+]([O-])c1ccccc1C=NC12CC3CC(CC(C3)C1)C2`, the growth inhibition in assay [1] was 15%; in assay [2], -9.15%; in assay [3], 9.95%; in assay [4] it was -49.2%; in assay [5] it was -15.3%; in assay [6], 3.45%.

Turning to `CC1(C)C(=O)NC(=O)N1CO`, the growth inhibition is 27.1% in assay [1]; 2.4% in assay [2]; -5.45% in assay [3]; 19.9% in assay [4]; 14.9% in assay [5]; 20% in assay [6].

Turning to `C=CCC(C(=O)O)c1ccccc1` (stereo unspecified), the growth inhibition was -11.2% in assay [1]; -12.2% in assay [2]; -5.2% in assay [3]; -29.9% in assay [4]; -14.6% in assay [5]; 1.75% in assay [6].

As for `COc1cc(/C=C(\C)c2ccc3c(c2)OCO3)cc(OC)c1OC`, the growth inhibition in assay [1] was 15%; in assay [2], 12.6%; in assay [3], 35%; in assay [4], 5.15%; in assay [5] it was 12.8%; in assay [6], -5.85%.

For `CCO/C(O)=c1/s/c(=C2/SC(=S)N(c3ccc(C)cc3)C2=O)n(-c2ccccc2)c1=N`, the growth inhibition was -3.8% in assay [1]; -16.8% in assay [2]; -16.4% in assay [3]; -55.5% in assay [4]; -21.4% in assay [5]; -28.4% in assay [6].

Consider `CC(=O)CC(=O)NCCCN1CCCCCC1`, for which the growth inhibition was -1.1% in assay [1]; -20.1% in assay [2]; -9.45% in assay [3]; -1.05% in assay [4]; -11.2% in assay [5]; -4.35% in assay [6].

With `COc1ccc(CC[n+]2cccc(/C(=N/O)c3ccccc3)c2)cc1OC`, the growth inhibition in assay [1] is 46.9%; in assay [2], -8.3%; in assay [3], 25.2%; in assay [4] it was 2.7%; in assay [5] it was 8.25%; in assay [6], 6.35%.

Turning to `Nc1ccc2nc3c4ccccc4c(O)n3nc2c1`, the growth inhibition in assay [1] was -18.5%; in assay [2], -9.15%; in assay [3] it was -18.6%; in assay [4], -47.9%; in assay [5], -6.2%; in assay [6], 14.6%.

For the molecule `COc1ccc(/C(=N\O)c2nccc3cc(OC)c(OC)cc23)cc1OC`, the growth inhibition in assay [1] was 35.8%; in assay [2] it was 14.2%; in assay [3], 27.9%; in assay [4], 9%; in assay [5], -2.95%; in assay [6], 18.4%.

In the case of `CC12CC(=O)C3C(CCC4CC(OS(=O)(=O)O)CCC43C)C1CC1OC(=O)C=C12` (stereo unspecified), the growth inhibition in assay [1] is 18.2%; in assay [2] it was -8.75%; in assay [3], -5.85%; in assay [4], 15.9%; in assay [5], -0.9%; in assay [6], 25.6%.
